Numbering of substitutions follows the chain as printed.

Holding throughout (experiment): yeast three-hybrid, YBZ-1, SC-Leu-His + 0.5 mM 3-AT, 4 days
Details in all cases: tags: N-Gal4 AD-HA kept; label: inside an RPR1-promoter hybrid RNA with tandem MS2 sites; ssRNA

One assay addresses PUM1 PUF domain R3-FWA (Homo sapiens, UniProt Q14671 828-1176, C935F;R936W;Q939A). Put shortly:
(§1)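 Sequencing with Illumina followed PCR amplification of the repeat regions from transformants grown four days on SC-Leu (input) or SC-Leu-His + 0.5 mM 3-AT (selection). The transformants were strain YBZ-1 with a LexA–MS2 coat fusion and a HIS3 reporter, carrying Pumilio-1 PUF domain libraries and matching RNA elements. The interaction score is the log change in variant frequency from input to selection, computed in log2 with a pseudocount of 1 for absent variants.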

A further assay has as its target PUM1 PUF domain R3-KRG (Homo sapiens, UniProt Q14671 828-1176, C935K;Q939G). The procedure, abridged: as §1
The next assay deals with PUM1 PUF domain R3-RGR (Homo sapiens, UniProt Q14671 828-1176, C935R;R936G;Q939R). The procedure, abridged: as §1
In a further assay the target is PUM1 PUF domain R4-CYG (Homo sapiens, UniProt Q14671 828-1176, N971C;H972Y;Q975G). Put shortly: as §1
The next assay addresses T1, PUM1 PUF domain R6-MYR (Homo sapiens, UniProt Q14671 828-1176, N1043M;Q1047R).
T1 sequence: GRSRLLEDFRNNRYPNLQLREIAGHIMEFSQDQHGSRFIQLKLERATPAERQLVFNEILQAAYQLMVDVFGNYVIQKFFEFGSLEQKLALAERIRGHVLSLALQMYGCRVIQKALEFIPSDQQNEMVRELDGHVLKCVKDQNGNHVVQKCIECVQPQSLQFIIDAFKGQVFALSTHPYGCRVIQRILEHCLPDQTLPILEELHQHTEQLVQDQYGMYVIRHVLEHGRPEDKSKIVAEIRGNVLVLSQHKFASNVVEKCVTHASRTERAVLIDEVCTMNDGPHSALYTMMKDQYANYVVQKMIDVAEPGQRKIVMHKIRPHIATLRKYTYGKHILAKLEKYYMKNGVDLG
The procedure, abridged: as §1

The next assay has as its target PUM1 PUF domain R4-SPT (Homo sapiens, UniProt Q14671 828-1176, N971S;H972P;Q975T). The procedure, abridged:
as §1

The target of a further assay is T2, PUM1 PUF domain R6-VWR (Homo sapiens, UniProt Q14671 828-1176, N1043V;Y1044W;Q1047R).
T2 sequence: T1 sequence with M216V, Y217W
The procedure, abridged:
as §1

The target in the next assay is T3, PUM1 PUF domain R6-DWV (Homo sapiens, UniProt Q14671 828-1176, N1043D;Y1044W;Q1047V).
T3 sequence: T1 sequence with M216D, Y217W, R220V
The procedure, abridged: as §1

Another assay concerns the target PUM1 PUF domain R3-YFA (Homo sapiens, UniProt Q14671 828-1176, C935Y;R936F;Q939A). The procedure, abridged:
as §1

The target in another assay is PUM1 PUF domain R3-YRL (Homo sapiens, UniProt Q14671 828-1176, C935Y;Q939L). The procedure, abridged:
as §1

In a further assay the target is PUM1 PUF domain R5-HLK (Homo sapiens, UniProt Q14671 828-1176, C1007H;R1008L;Q1011K). The procedure, abridged: as §1
The target of a further assay is PUM1 PUF domain R5-RAA (Homo sapiens, UniProt Q14671 828-1176, C1007R;R1008A;Q1011A). Put shortly: as §1
Another assay concerns the target PUM1 PUF domain R5-NAG (Homo sapiens, UniProt Q14671 828-1176, C1007N;R1008A;Q1011G). The procedure, abridged: as §1
The next assay has as its target PUM1 PUF domain R5-FRY (Homo sapiens, UniProt Q14671 828-1176, C1007F;Q1011Y). The procedure, abridged:
as §1

A further assay has as its target PUM1 PUF domain R5-FHE (Homo sapiens, UniProt Q14671 828-1176, C1007F;R1008H;Q1011E). Put shortly:
as §1

The target in another assay is PUM1 PUF domain R7-RVQ (Homo sapiens, UniProt Q14671 828-1176, S1079R;N1080V;E1083Q). Put shortly: as §1
A further assay has as its target PUM1 PUF domain R2-RRQ (Homo sapiens, UniProt Q14671 828-1176, N899R;Y900R). Put shortly:
as §1

Another assay concerns the target PUM1 PUF domain R5-FHM (Homo sapiens, UniProt Q14671 828-1176, C1007F;R1008H;Q1011M). Put shortly: as §1
The target in another assay is PUM1 PUF domain R8-HFR (Homo sapiens, UniProt Q14671 828-1176, N1122H;Y1123F;Q1126R). Put shortly: as §1
A further assay concerns the target PUM1 PUF domain R1-FGR (Homo sapiens, UniProt Q14671 828-1176, S863F;R864G;Q867R). The procedure, abridged:
as §1

Sequence of PUM1 PUF domain R1-FGR (Q14671 828-1176 S863F/R864G/Q867R): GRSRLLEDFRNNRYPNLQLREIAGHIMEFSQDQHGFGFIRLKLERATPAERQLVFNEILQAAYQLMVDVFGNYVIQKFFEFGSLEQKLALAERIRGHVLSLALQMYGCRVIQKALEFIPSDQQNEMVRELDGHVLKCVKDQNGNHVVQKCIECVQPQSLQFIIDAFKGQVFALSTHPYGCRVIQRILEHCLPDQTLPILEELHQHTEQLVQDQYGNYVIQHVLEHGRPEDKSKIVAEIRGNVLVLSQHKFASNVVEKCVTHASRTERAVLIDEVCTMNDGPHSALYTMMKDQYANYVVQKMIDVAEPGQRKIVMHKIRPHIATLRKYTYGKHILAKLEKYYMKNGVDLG
Sequence of PUM1 PUF domain R5-FHM (Q14671 828-1176 C1007F/R1008H/Q1011M): as the sequence (Q14671 828-1176 S863F/R864G/Q867R) above, with F36S, G37R, R40Q, C180F, R181H, Q184M counted along it
Sequence of PUM1 PUF domain R5-FRY (Q14671 828-1176 C1007F/Q1011Y): as the sequence (Q14671 828-1176 S863F/R864G/Q867R) above, with F36S, G37R, R40Q, C180F, Q184Y counted along it
Sequence of PUM1 PUF domain R5-FHE (Q14671 828-1176 C1007F/R1008H/Q1011E): as the sequence (Q14671 828-1176 S863F/R864G/Q867R) above, with F36S, G37R, R40Q, C180F, R181H, Q184E counted along it
Sequence of PUM1 PUF domain R3-RGR (Q14671 828-1176 C935R/R936G/Q939R): as the sequence (Q14671 828-1176 S863F/R864G/Q867R) above, with F36S, G37R, R40Q, C108R, R109G, Q112R counted along it

“GGCUAGAACUAGUGGAUCCCCCGGCGCCCGGCGGCUCGAGCCCGGGUAAGUGUAAUUAGUCUGCAUGCCGCCGGGCGCCAUGCCUGCAGGUCGACUCUAGAAAACAUG”: the binding signal with PUM1 PUF domain R3-FWA was 5.26 log2 enrichment (interaction score); in the assay with PUM1 PUF domain R3-KRG, 2.07 log2 enrichment (interaction score); with PUM1 PUF domain R3-RGR it was 2.38 log2 enrichment (interaction score).

On to “GGCUAGAACUAGUGGAUCCCCCGGCGCCCGGCGGCUCGAGCCCGGGUAAGUGUAAAUAGUCUGCAUGCCGCCGGGCGCCAUGCCUGCAGGUCGACUCUAGAAAACAUG”, for which the binding signal with PUM1 PUF domain R3-FWA was 4.55 log2 enrichment (interaction score); with PUM1 PUF domain R3-KRG it was 2.15 log2 enrichment (interaction score); with PUM1 PUF domain R4-CYG, 7.43 log2 enrichment (interaction score); with PUM1 PUF domain R6-MYR it was 6.42 log2 enrichment (interaction score); with PUM1 PUF domain R4-SPT it was 3.95 log2 enrichment (interaction score); with PUM1 PUF domain R6-VWR, 5.89 log2 enrichment (interaction score). Moreover, the binding signal in the assay with PUM1 PUF domain R6-DWV is 2.46 log2 enrichment (interaction score); in the assay with PUM1 PUF domain R3-YFA, 4.33 log2 enrichment (interaction score); with PUM1 PUF domain R3-YRL, 2.11 log2 enrichment (interaction score).

As to “GGCUAGAACUAGUGGAUCCCCCGGCGCCCGGCGGCUCGAGCCCGGGUAAGUGUUAAUAGUCUGCAUGCCGCCGGGCGCCAUGCCUGCAGGUCGACUCUAGAAAACAUG”, the binding signal is 3.05 log2 enrichment (interaction score) with PUM1 PUF domain R5-HLK, 1.06 log2 enrichment (interaction score) with PUM1 PUF domain R5-RAA and 4.83 log2 enrichment (interaction score) in the assay with PUM1 PUF domain R5-NAG.

For the sequence “GGCUAGAACUAGUGGAUCCCCCGGCGCCCGGCGGCUCGAGCCCGGGUAAGUGUCAAUAGUCUGCAUGCCGCCGGGCGCCAUGCCUGCAGGUCGACUCUAGAAAACAUG”, the binding signal with PUM1 PUF domain R5-FRY is 2.31 log2 enrichment (interaction score); with PUM1 PUF domain R5-FHE it was 4.41 log2 enrichment (interaction score); with PUM1 PUF domain R5-RAA it was 2.68 log2 enrichment (interaction score).

For “GGCUAGAACUAGUGGAUCCCCCGGCGCCCGGCGGCUCGAGCCCGGGUAAGUCUAAAUAGUCUGCAUGCCGCCGGGCGCCAUGCCUGCAGGUCGACUCUAGAAAACAUG”, the binding signal with PUM1 PUF domain R7-RVQ is 1.92 log2 enrichment (interaction score).

Regarding “GGCUAGAACUAGUGGAUCCCCCGGCGCCCGGCGGCUCGAGCCCGGGUAAGUUUAAAUAGUCUGCAUGCCGCCGGGCGCCAUGCCUGCAGGUCGACUCUAGAAAACAUG”, the binding signal in the assay with PUM1 PUF domain R7-RVQ was 3.81 log2 enrichment (interaction score).

As for “GGCUAGAACUAGUGGAUCCCCCGGCGCCCGGCGGCUCGAGCCCGGGUAAGUGUAAAGAGUCUGCAUGCCGCCGGGCGCCAUGCCUGCAGGUCGACUCUAGAAAACAUG”, in the assay with PUM1 PUF domain R2-RRQ, the binding signal is 3.28 log2 enrichment (interaction score).

In the case of “GGCUAGAACUAGUGGAUCCCCCGGCGCCCGGCGGCUCGAGCCCGGGUAAGUGCAAAUAGUCUGCAUGCCGCCGGGCGCCAUGCCUGCAGGUCGACUCUAGAAAACAUG”, the binding signal in the assay with PUM1 PUF domain R6-MYR is 2.56 log2 enrichment (interaction score).

Consider “GGCUAGAACUAGUGGAUCCCCCGGCGCCCGGCGGCUCGAGCCCGGGUAAGUGUGAAUAGUCUGCAUGCCGCCGGGCGCCAUGCCUGCAGGUCGACUCUAGAAAACAUG”, for which the binding signal with PUM1 PUF domain R5-FHM is 5.31 log2 enrichment (interaction score).

Consider “GGCUAGAACUAGUGGAUCCCCCGGCGCCCGGCGGCUCGAGCCCGGGUAAGCGUAAAUAGUCUGCAUGCCGCCGGGCGCCAUGCCUGCAGGUCGACUCUAGAAAACAUG”, for which the binding signal with PUM1 PUF domain R8-HFR was 4.92 log2 enrichment (interaction score).

For “GGCUAGAACUAGUGGAUCCCCCGGCGCCCGGCGGCUCGAGCCCGGGUAAGUGUACAUAGUCUGCAUGCCGCCGGGCGCCAUGCCUGCAGGUCGACUCUAGAAAACAUG”, in the assay with PUM1 PUF domain R4-SPT, the binding signal is 1.24 log2 enrichment (interaction score).

For “GGCUAGAACUAGUGGAUCCCCCGGCGCCCGGCGGCUCGAGCCCGGGUAAGUGAAAAUAGUCUGCAUGCCGCCGGGCGCCAUGCCUGCAGGUCGACUCUAGAAAACAUG”, the binding signal with PUM1 PUF domain R6-VWR was 3.34 log2 enrichment (interaction score).

Take “GGCUAGAACUAGUGGAUCCCCCGGCGCCCGGCGGCUCGAGCCCGGGUAAGUGUAAAUUGUCUGCAUGCCGCCGGGCGCCAUGCCUGCAGGUCGACUCUAGAAAACAUG”: in the assay with PUM1 PUF domain R1-FGR, the binding signal was 3.11 log2 enrichment (interaction score).

Take “GGCUAGAACUAGUGGAUCCCCCGGCGCCCGGCGGCUCGAGCCCGGGUAAGUGUAAAUCGUCUGCAUGCCGCCGGGCGCCAUGCCUGCAGGUCGACUCUAGAAAACAUG”: the binding signal with PUM1 PUF domain R1-FGR is 0.54 log2 enrichment (interaction score).

(Values after PMC8384837, “Expanding the binding specificity for RNA recognition by a PUF domain”.)
